# High-throughput results deposited in PubChem by National Center for Advancing Translational Sciences (NCATS).
# MCF10A rerep: inducers of DNA re-replication in MCF 10A breast cells; 2.9% of 350,000 active; AID 624296; MCF 10A DNA re-replication, Hoechst nuclear intensity, 48 h; Potency, µM (doses to about 46.1 µM), for the others: at the highest dose activity, positive = re-replication, most hits filed as activators; also: potency is read from the fitted curve at half-maximal effect; % of control where 0% means no effect; nearly all actives have a fitted effect of over 50% in size
# ASM inhibitor: inhibitors of human secretory acid sphingomyelinase | 0.006% of 340,000 active | P17405 | placental ASM, HMU-PC fluorogenic substrate, 60 min | Potency, µM (highest dose often 57.5 µM), for inactives: top-dose activity change, negative = inhibition, hits mostly inhibitors | AID 504937; also: potency is read from the fitted curve at half-maximal effect
# Target sequence (P17405 47-631 limits assumed): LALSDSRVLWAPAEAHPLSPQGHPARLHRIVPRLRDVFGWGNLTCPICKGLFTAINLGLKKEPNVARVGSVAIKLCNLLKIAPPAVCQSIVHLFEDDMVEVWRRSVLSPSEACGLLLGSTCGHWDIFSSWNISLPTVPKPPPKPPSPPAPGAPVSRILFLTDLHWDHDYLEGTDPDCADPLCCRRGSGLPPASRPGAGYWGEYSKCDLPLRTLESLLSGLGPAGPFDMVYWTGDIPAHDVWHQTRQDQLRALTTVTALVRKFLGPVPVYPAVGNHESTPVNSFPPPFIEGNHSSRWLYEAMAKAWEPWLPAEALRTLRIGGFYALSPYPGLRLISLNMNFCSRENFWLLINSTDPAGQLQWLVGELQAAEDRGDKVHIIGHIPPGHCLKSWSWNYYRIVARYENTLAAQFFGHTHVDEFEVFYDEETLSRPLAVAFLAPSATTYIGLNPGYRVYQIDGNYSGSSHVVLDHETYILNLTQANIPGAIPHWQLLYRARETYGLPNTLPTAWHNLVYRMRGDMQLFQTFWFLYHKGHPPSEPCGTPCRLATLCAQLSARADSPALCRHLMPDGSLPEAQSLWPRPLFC
#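 Steps: dispense placental human ASM, pin compound, wait 10 min at room temperature, add HMU-PC0 substrate at 9 uM final, incubate 60 min at 37 °C, add stop solution raising pH to 10, read fluorescence.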
# Giardia kill: Giardia lamblia killing; AID 540267; Giardia lamblia trophozoite viability; 0.15% of 340,000 active; activity change, % at 7.66 µM, hits read low; in the data active = activity change below about -80%; inconclusive = between about -30% and that limit;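 also: parasites exposed to compound for two days anaerobically before the ATP read; % is scaled to controls: 0 for no effect and ±100 for the full control effect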
#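 Killing of trophozoites was scored by loss of ATP luminescence after a 48 hrs anaerobic exposure to compounds at 37 deg C, using 100 cells per well.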
# SW480 rerep: induces DNA re-replication in SW480 colon adenocarcinoma cells; Potency, µM (top dose mostly 46.1 µM), for inactives: at the highest dose re-replication activation, most hits filed as activators; SW480 DNA re-replication, Hoechst DNA content imaging, 48 h; AID 624297; 1.8% of 340,000 active; also: potency is read from the fitted curve at half-maximal effect; % of control where 0% means no effect; nearly all actives have a fitted effect of over 55% in size
#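 250 cells/well; 23 nL cpd via pin tool; 48 hr, 37 C, 5% CO2; Hoechst 40 min; imager read of total nuclear intensity, ex 405/em 500-530 nm.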
# KB-V1 cytotox: kills drug-selected multidrug resistant KB-V1 cells. KB-V1 MDR cells viability, CellTiter-Glo, 72 h. Potency, µM (titrated, usually from 46.1 µM), most hits filed as cytotoxic. 3.4% of 400,000 active; also: potency is read from the fitted curve at half-maximal effect; % is scaled to controls: 0 for no effect and ±100 for the full control effect; nearly all actives have a fitted effect of over 60% in size
#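 KB-V1 MDR subline cells in DMEM (phenol-red free, 10% FBS) exposed to compounds in qHTS concentration series for 72 h at 37 degrees C. Viability read by CellTiter-Glo luminescence; concentration-effect curves fitted after normalization and correction.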
# KB-3-1 tox: KB-3-1 parental cell cytotoxicity; 1.4% of 400,000 active; Potency, µM (series often up to 46.1 µM), hits mostly cytotoxic; KB-3-1 viability, CellTiter-Glo ATP luminescence, 72 h; AID 1347075; also: potency is read from the fitted curve at half-maximal effect; % is scaled to controls: 0 for no effect and ±100 for the full control effect; nearly all actives have a fitted effect of over 60% in size
#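 Luminescent ATP read-out (CellTiter-Glo) measures survival of drug-naive KB-3-1 cells after 72 h compound exposure at 37 °C. Titration series was screened from lowest to highest concentration, with DMSO vehicle plates as background controls.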
# Numbers without * were called inactive; i = inactive; ? = inconclusive; · = no result given; [ ] = dose if it differs, or a comment. Compounds with a hit are over-represented: about 6.9% of the library has one in this group of screens. Unless noted, calls follow the shape of the dose curve; as a rule, active = well fitted curve in the direction sought with a large enough effect; inconclusive = small, poorly fitted or top-dose-only effect, or another doubt; inactive = no such curve, though single readings can be large; an effect the other way counts as inactive or inconclusive.
SMILES,MCF10A rerep,ASM inhibitor,Giardia kill,SW480 rerep,KB-V1 cytotox,KB-3-1 tox
O=C(NCc1ccccn1)C1CC(c2ccc(Cl)c(Cl)c2)=NO1 (centres undefined),11.2µM*,-1.4%,-3.6,16.2%,?,?
CN(Cc1ccc(F)cc1)C(=O)c1cccc(S(=O)(=O)N2CCN(c3ccc(F)cc3)CC2)c1,6.9%,-11.2%,4.0,?,?,13µM*
O=C(O)c1ccccc1Nc1ccccc1C(=O)O,-2.7%,5.2%,4.5,11.8%,i,i
Cc1ccc(C)c(N2CCN(C3CCCCC3NS(=O)(=O)c3ccccc3)CC2)c1 (centres undefined),?,-1.5%,-5.0,26.7%,i,16.4µM*
CC(C)Sc1nc2sc3c(c2c2nnc(SCC(=O)NCc4ccco4)n12)CCCC3,?,-10.1%,2.9,8.9%,18.4µM*,i
O=C(NCc1ccccc1)NC1(C(=O)N2CCN(c3ncccn3)CC2)CCCCC1,23.1µM*,-2.9%,15.1,4.3%[9.22 µM],i,i
Cc1oncc1-c1csc(-c2ccccc2Cl)n1,-4.1%,-18.8%,-0.1,i[1.84 µM],13µM*,?
O=c1c2sc3ccccc3c2n(Cc2ccc(Cl)cc2)c(=O)n1Cc1ccco1,·,·,·,·,i,i
Cc1cccc2c1-c1sc(C(=O)Nc3nccs3)cc1CO2,3.66µM*,i,-14.1,7.31µM*,i,i
CCN(CC)c1cc(C(F)(F)F)nc(-c2ccccn2)n1,?,-4.6%,-3.7,?,18.4µM*,i
O=C(NNC(=S)Nc1cccc(C(F)(F)F)c1)c1ccc(Cl)cc1Cl,13µM*,-8.5%,-11.3,?,18.4µM*,?
COC(=O)c1ccc(Oc2nc(Nc3ccccc3)nc(N(C)C)n2)cc1,?,-29.4%,12.7,13.2%,14.6µM*,i
Cc1cc(=O)oc2cc(NC(=O)c3ccccc3Cl)ccc12,-4.0%,i,0.8,-1.7%,i,i
NNC(=O)c1ccc(CSc2cccc3cccnc23)cc1,14.9%,14.8%,13.2,-0.8%,i,i
Cc1cc2c(cc1C)CSC(c1ccc(O)cc1)SC2,-1.3%,-0.7%,-2.5,1.6%,i,i
c1coc(CNc2ncnc3c2[nH]c2ccccc23)c1,·,·,-2.6,·,i,?
CC(=O)N1CCc2cc(S(=O)(=O)NC(CC(C)C)C(=O)NCCc3ccc(C)cc3)ccc21 (centres undefined),·,·,·,·,i,i
CCS(=O)(=O)Nc1cc(-c2cn3ccc(C)cc3n2)ccc1C,·,·,·,·,i,i
COC(=O)COc1ccc2oc(=O)cc(-c3cc4cccc(OC)c4o3)c2c1,-1.2%,-0.2%,-1.4,-0.3%,?,i
CS(=O)(=O)N(CC(=O)Nc1ccc(Br)cc1)C1CCCCC1,11.1%,-4.7%,34.9,19.8%,?,23.1µM*
CN(C)/N=C/c1c(O)ccc2ccccc12,-3.7%,-4.5%,-2.1,-6.5%,i,i
Cn1c(Cl)c(C(=O)Nc2ccc(Cl)cc2)c2ccccc21,11.2%,-10.5%,-13.7,21.9%,20.6µM*,8.2µM*
CCOc1cc(NC(C)=O)ccc1C(=O)OC,-6.9%,·,·,-8.6%,·,·
COc1ccccc1CCC(=O)Nc1ccc2c(c1)c(=O)n(C)n2-c1cccs1,·,·,·,·,i,3.26µM*
CCOc1ccc(NS(=O)(=O)c2ccc(NS(C)(=O)=O)cc2)cc1,-4.5%,-0.4%,-1.5,-0.1%,?,i
COc1cc(OC)c2c(-c3cccc(-c4ccc(NC(C)=O)cc4)c3)cc(=O)oc2c1,?,27.2%,-13.0,9.2µM*,i,i
O=S(=O)(c1cccnc1)N1CCN(c2nc(-c3cccs3)nc3ccccc23)CC1,·,·,-5.9,·,?,?
